Screening data (PubChem BioAssay)
C8 TRAIL sens – sensitizes caspase-8 expressing cells to TRAIL | 1% of 360,000 active | inhibition (viability loss, TRAIL sensitization), % at 10 µM | NB7+C8 cells + TRAIL, ATPlite viability luminescence;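 active means compounds causing at least 50% loss of cell viability in the single-dose screen, relative to plate controls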
HSP90 inh – inhibitors of HSP90 luciferase refolding in rabbit reticulocyte lysate; luciferase refolding luminescence, 3 h; inhibition, % at 5.6 µM; 0.91% of 290,000 active;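 active means inhibition above the screen-wide mean plus 3 SD, computed separately per campaign, cut at about 16% in these data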;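 further: inhibitors lower the luminescence because luciferase stays unfolded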
PPC-1+TRAIL kill – PPC-1 cancer cell killing with TRAIL present | AID 1443 | PPC-1 cells + TRAIL, ATPLite viability luminescence | 0.41% of 220,000 active | cell killing (% activity), % at 4 µM or 5 µM;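 active means cell killing above 50% in the first pass at 4 µM, then a duplicate retest at 5 µM averaging 50% or more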
STAT1 inh – inhibitors of IFN-gamma induced STAT1 signaling; 0.35% of 200,000 active; inhibition, % at 5.5 µM; AID 920; NIH 3T3 STAT1-luciferase reporter, luminescence;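 active means inhibition above a set limit, the mean inhibition across all tested compounds plus 3 SD, cut at about 34% in these data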
HSF1 inh – HSF1 inhibition; NIH3T3-HGL HSE-luciferase, MG132-induced, luminescence 8 h; active compounds read low; activity change, negative = inhibition, % at 7.5 µM (by protocol); 0.77% of 300,000 active; AID 2098;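 active means more than half of replicate wells show activity change below -50%, luminescence cut by over half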;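 further: luciferase reports HSF-1 transcriptional activity via heat shock element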
STAT3 blocker – inhibitors of IL-6 induced STAT3 signaling | U3A cells, IL-6 STAT3-luciferase reporter, luminescence; host cell line lacks STAT1 | inhibition, % at 5.5 µM | 0.89% of 190,000 active;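 active means inhibition above the mean inhibition across all screened compounds plus 3 SD, cut at about 44% in these data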
PPC1 cytotox – kills PPC-1 cells | shares compounds with PPC-1+TRAIL kill | PPC-1 viability, ATPlite luminescence, overnight | cytotoxicity, % at 5 µM | 50% of 1,200 active;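 active means reconfirmed compounds whose average cytotoxicity reaches 50% or more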
Numbers stand for hits. The list is not random: actives were taken first. Their share in the collection is about 2.4%.

COc1ccc([C@H]2CC(=O)C[C@@H](CCn3cc(-c4ccc(F)cc4)nn3)O2)cc1 was read as C8 TRAIL sens inactive.
COC(=O)[C@H](NC(=O)c1cc([C@@H](NC(=O)OC(C)(C)C)C(C)C)sc1N)C(C)C was read as C8 TRAIL sens inactive.
`CC1Cc2cc(S(=O)(=O)N3CCCC(C(=O)N4CCCCC4)C3)ccc2N1C(=O)C1CC1` (stereo not given) gave C8 TRAIL sens inactive, HSP90 inh inactive and HSF1 inh inactive.
Screening Cc1cc(NC(=O)c2ccccc2)nc2c1c(=O)oc1ccccc12 returned C8 TRAIL sens inactive, HSP90 inh inactive, PPC-1+TRAIL kill inactive, STAT1 inh inactive, HSF1 inh inactive and STAT3 blocker inactive.
Screening Cc1nn(Cc2ccc(Cl)cc2Cl)c(C)c1NC(=O)c1nn(C)cc1Cl returned C8 TRAIL sens inactive, HSP90 inh inactive, PPC-1+TRAIL kill inactive, STAT1 inh inactive, HSF1 inh inactive and STAT3 blocker inactive.
Screening O=c1[nH]nc(-c2ccccc2)cc1-c1ccccc1 returned C8 TRAIL sens inactive and HSF1 inh inactive.
`O=C(CCS(=O)(=O)c1ccccc1)Nc1ccc(-c2nc3ccccc3s2)cc1` gave C8 TRAIL sens 64.8, HSP90 inh inactive, PPC-1+TRAIL kill 54.1, STAT1 inh inactive, HSF1 inh inactive, STAT3 blocker inactive and PPC1 cytotox inactive.
`C#CCN(C[C@@H]1[C@@H](OC(=O)NCc2ccco2)[C@@H](OC(=O)NCc2ccco2)Cn2c(=O)ccc(=O)n21)S(=O)(=O)c1ccc(C)cc1` gave C8 TRAIL sens inactive.
Screening CC(CC(=O)c1ccccc1)=NCCCN=C(C)CC(=O)c1ccccc1 returned C8 TRAIL sens inactive.
O=[N+]([O-])c1ccc2nc(-c3ccc(Cl)cc3)[nH]c2c1 was read as C8 TRAIL sens inactive, HSP90 inh inactive, PPC-1+TRAIL kill inactive, STAT1 inh inactive, HSF1 inh inactive and STAT3 blocker inactive.
CN(Cc1ccccc1)C(=O)c1ccc2nc([C@@H]3O[C@H](CO)[C@H](O)[C@H](O)[C@H]3O)[nH]c2c1 was read as C8 TRAIL sens inactive.
O=C(c1ccc2ccccc2c1)c1c[nH]cc1-c1ccccc1 was read as C8 TRAIL sens inactive, HSP90 inh inactive, PPC-1+TRAIL kill inactive, STAT1 inh inactive, HSF1 inh inactive and STAT3 blocker inactive.
`O=C(/C=C/c1cccc(F)c1)c1ccc(N2CCOCC2)cc1` gave C8 TRAIL sens inactive, HSP90 inh inactive, PPC-1+TRAIL kill inactive and HSF1 inh inactive.
Cc1cc(C(=O)N/N=C/c2c(C)nn(-c3ccccc3)c2Cl)n[nH]1 was read as C8 TRAIL sens inactive, HSP90 inh inactive, PPC-1+TRAIL kill inactive and HSF1 inh inactive.
`COC(=O)CSc1nc2cc(OC)ccc2cc1C#N` gave C8 TRAIL sens 70.7, HSP90 inh inactive, PPC-1+TRAIL kill 69.5, STAT1 inh inactive, HSF1 inh inactive, STAT3 blocker inactive and PPC1 cytotox 63.1.
For Nc1c(Cl)ncnc1N/N=C/c1ccccn1 the results were HSP90 inh inactive, PPC-1+TRAIL kill inactive, STAT1 inh inactive and STAT3 blocker inactive.
`CC(C)/C=C/C(=O)N1CCC(N2CCC(C(=O)NCC3CCCO3)CC2)CC1` (stereo not given) gave C8 TRAIL sens inactive.
For O=C(N/N=C\c1ccc(Br)o1)C1COc2ccccc2O1 (stereo not given) the results were C8 TRAIL sens inactive, HSP90 inh inactive, PPC-1+TRAIL kill inactive, STAT1 inh inactive, HSF1 inh inactive and STAT3 blocker inactive.
Screening COc1cc2nc(CN(C)Cc3ccc(C(C)(C)C)cc3)[nH]c(=O)c2cc1OC returned C8 TRAIL sens 65.0, HSP90 inh inactive, PPC-1+TRAIL kill 58.8, STAT1 inh inactive, HSF1 inh inactive, STAT3 blocker inactive and PPC1 cytotox 58.1.
O=S(=O)(NCCCCCNS(=O)(=O)c1ccc(F)cc1)c1ccc(F)cc1 was read as C8 TRAIL sens inactive, HSP90 inh inactive, PPC-1+TRAIL kill inactive, STAT1 inh inactive, HSF1 inh inactive, STAT3 blocker inactive and PPC1 cytotox inactive.
For CCCCN(Cc1nc2ccccc2c(=O)[nH]1)C(=O)c1nn(C)c(=O)c2ccccc12 the results were C8 TRAIL sens inactive.
